Inconclusive results are not listed. Activity calls are given as the source filed them. Calls come from the whole dose curve; as a rule, active = well fitted cell-killing curve with a large enough effect; inconclusive = small, poorly fitted or top-dose-only effect; inactive = no such curve, though single readings can be large or run the other way.
Potency is the fitted concentration of half-maximal effect.

The nature of this assay: qHTS of pediatric cancer cell lines to identify multiple opportunities for drug repurposing: Confirmatory screen for TC32 cells (AID 1347118).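 Note: cells exposed to compound for 48 h before the read; nearly all actives have a fitted effect of over 65% in size.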 Conditions: TC32 Ewing sarcoma cells viability qHTS; series mostly up to 45.9 µM. An excerpt: Drug repurposing or repositioning has been offered as a strategy for drug development in oncology programs. This approach has special potential for childhood cancers and other rare or orphan diseases, where the expected return on new drug development has been a disincentive to pharmaceuticals.
In this project we exploit the poly-pharmacology of drugs to discover new indications via phenotypic screening of a panel of 19 well-characterized cell lines derived from solid tumors seen in children and adolescents. The goal is to identify approved drugs with previously unrecognized anticancer properties that has the potential to reveal new mechanisms and biological processes involved in carcinogenesis or drug resistance. We employed a titration-based paradigm (quantitative high-throughput screening or qHTS), where all compounds were tested at multiple concentrations for their effect on cell viability. Concentration-response curves (CRCs) were derived directly from the primary screen, and both potency and efficacy values were used to identify compounds with robust bioactivity profiles. We screened the NIH Chemical Genomics Center (NCGC) Pharmaceutical Collection (NPC) and Mechanism Interrogation Plate (MIPE) small molecule collections of approved and investigational compounds against these cell lines; and measured metabolically active cells after 48 hours of compound treatment as a proxy for cell viability.
Assay Submitter: Nathalia J. Martinez, National Center for Advancing Translational Sciences, National Institutes of Health, Rockville, MD, USA; email: natalia.martinez@nih.gov
[1] Shen, M et al. Quantitative high-throughput phenotypic screening of pediatric cancer cell lines identifies multiple opportunities for drug repurposing. Oncotarget 2017 Dec 19;9(4):4758-4772. PMID 29435139.
The cells were obtained from University of North Carolina (UNC), Pediatric Preclinical Testing Program (PPT), and Coriell Institute (CI).
qHTS cell viability assay:
Cells were assayed in growth media at a density of 500-1,000 cells/well. Five microliters of cells were dispensed into 1,536-well, white, solid-bottom, TC-treated plates (Greiner Bio One) using a multidrop dispenser and incubated at 37 degrees C, 5% CO2, under a humidified atmosphere for 5 hours. Twenty-three nanoliters of compounds and controls (neutral control DMSO or positive control bortezomib at final concentration of 2.3 uM) were subsequently transferred by Kalypsys pintool. For primary screens, the MIPE collection was tested at 11-point dilutions (final concentrations range from 0.78 nM to 46 µM) and the NPC collection at 8-point dilutions (final concentrations range from 0.59 nM to 46 µM). Compounds tested in follow-up screens were assayed at 11-point dilutions. Cells were incubated for 48 hours, followed by addition of 3 uL of CellTiter-Glo (Promega). After a 15min incubation at room temperature, samples were analyzed for luminescence intensity using a ViewLux High-throughput CCD imager equipped with clear filters.
Take `CCC(=O)O[C@]1(C(=O)COC)[C@@H](C)C[C@H]2[C@@H]3CCC4=CC(=O)C=C[C@]4(C)C3(F)[C@@H](O)C[C@@]21C` (some centres not stated): the Potency result was “inactive”. The same measure for `COc1c(C)c2c(c(O)c1C/C=C(\C)CCC(=O)OCCN1CCOCC1)C(=O)OC2`: 1.47 µM (active); for `Nc1ccc2cc3ccc(N)cc3nc2c1`: 9.27 µM (active). Regarding `CCC1=C[C@@H]2CN(C1)Cc1c([nH]c3ccccc13)[C@@](C(=O)OC)(c1cc3c(cc1OC)N(C)[C@H]1[C@@](O)(C(=O)OC)[C@H](OC(C)=O)[C@]4(CC)C=CCN5CC[C@]31[C@@H]54)C2`, the Potency is 0.0165 µM (active). With `CCC1(c2cnc[nH]2)Cc2ccccc2C1`, the Potency was 4.14 µM (active). The same measure for `CCCCC(=O)OCC(=O)[C@H]1[C@H](C)C[C@H]2[C@@H]3C[C@H](F)C4=CC(=O)C=C[C@]4(C)[C@@]3(F)[C@@H](O)C[C@@]21C`: 16.5 µM (active); for `N=C(N)c1ccc(OCCCOc2ccc(C(=N)N)cc2)cc1`: 23.3 µM (active); for `CCN(CC)CC(=O)OCC(=O)[C@@]1(O)CC[C@H]2[C@@H]3CCC4=CC(=O)CC[C@]4(C)[C@H]3[C@@H](O)C[C@@]21C`: 11.7 µM (active).

In the case of `CC(=O)[C@@]1(O)CC[C@H]2[C@@H]3C[C@H](C)C4=CC(=O)CC[C@]4(C)[C@H]3CC[C@@]21C`, the Potency is 10.4 µM (active). The same measure for `CO[C@@H]1[C@@H](OC)[C@H](C)[C@@](O)(CC(=O)O)O[C@H]1[C@H](C)[C@H]1O[C@@]2(CC[C@@](C)([C@H]3CC[C@@](C)([C@@H]4O[C@@H]([C@H]5O[C@](C)(O)[C@H](C)C[C@@H]5C)C[C@@H]4OC4C[C@H](OC)[C@@H](OC)[C@H](C)O4)O3)O2)C[C@H](O)[C@H]1C` (some centres not stated): 2.08 µM (active); for `O=[N+]([O-])c1ccc(O)c2ncccc12`: 5.85 µM (active). Then `CC[C@@]1(O)C(=O)OCc2c1cc1n(c2=O)Cc2c-1nc1ccccc1c2/C=N/OC(C)(C)C`, with 0.0052 µM (active). Then `O=c1[nH]sc2cc(Cl)ccc12`, with 20.8 µM (active); and `Cc1nc(N)nc(N)c1-c1ccc(Cl)c(Cl)c1`, with 0.147 µM (active). For `COc1cc(/C=C/C(N)=O)cc(OC)c1OC`, the Potency result is “inactive”. As for `CC(C)(C)CC(=O)OCC(=O)[C@@]1(O)CC[C@H]2[C@@H]3CCC4=CC(=O)C=C[C@]4(C)[C@H]3[C@@H](O)C[C@@]21C`, the Potency result is “inactive”. The same measure for `CCCC(=O)O[C@]1(C(=O)COC(=O)CC)CC[C@H]2[C@@H]3CCC4=CC(=O)CC[C@]4(C)[C@H]3[C@@H](O)C[C@@]21C`: 8.27 µM (active); for `Nc1c2ccccc2nc2ccccc12`: 2.93 µM (active).

Turning to `Cc1ccc(C(=O)Oc2ccc(C(O)CNC(C)(C)C)cc2OC(=O)c2ccc(C)cc2)cc1` (configuration not stated), the Potency was 5.22 µM (active). `Cc1cc(OCCOCC[N+](C)(C)Cc2ccccc2)ccc1C(C)(C)CC(C)(C)C`: the Potency is 2.93 µM (active). With `CCc1cc2cc(OC)c(OC)cc2c(Cc2ccccc2)n1`, the Potency result is “inactive”. The same measure for `CC(=O)OCC(=O)[C@@]1(O)CCC2C3CCC4=CC(=O)CC[C@]4(C)C3[C@@H](O)C[C@@]21C` (some centres not stated): 26.1 µM (active).

(Values after PubChem BioAssay (NCATS).)
